Seven compounds from ChEMBL document CHEMBL1961873, “Compounds: GSK PKIS; Assays: Nanosyn kinase panel” (2012) can be followed below.

Molecules are shown by their SMILES.

In general, inhibition refers to the change of the read-out against control, counted positive when it falls.

The target in test [1] is Tyrosine-protein kinase receptor UFO (Homo sapiens) (UniProt P30530). As to conditions: at 1 µM.
Test [2] has as its target Tyrosine-protein kinase Blk (Homo sapiens) (UniProt P51451). As to conditions: at 0.1 µM.
For test [3] the target is unchanged. The note with it: at 1 µM.
Test [4] deals with T1, Cytoplasmic tyrosine-protein kinase BMX (Homo sapiens) (UniProt P51813).
T1 sequence (whole entry): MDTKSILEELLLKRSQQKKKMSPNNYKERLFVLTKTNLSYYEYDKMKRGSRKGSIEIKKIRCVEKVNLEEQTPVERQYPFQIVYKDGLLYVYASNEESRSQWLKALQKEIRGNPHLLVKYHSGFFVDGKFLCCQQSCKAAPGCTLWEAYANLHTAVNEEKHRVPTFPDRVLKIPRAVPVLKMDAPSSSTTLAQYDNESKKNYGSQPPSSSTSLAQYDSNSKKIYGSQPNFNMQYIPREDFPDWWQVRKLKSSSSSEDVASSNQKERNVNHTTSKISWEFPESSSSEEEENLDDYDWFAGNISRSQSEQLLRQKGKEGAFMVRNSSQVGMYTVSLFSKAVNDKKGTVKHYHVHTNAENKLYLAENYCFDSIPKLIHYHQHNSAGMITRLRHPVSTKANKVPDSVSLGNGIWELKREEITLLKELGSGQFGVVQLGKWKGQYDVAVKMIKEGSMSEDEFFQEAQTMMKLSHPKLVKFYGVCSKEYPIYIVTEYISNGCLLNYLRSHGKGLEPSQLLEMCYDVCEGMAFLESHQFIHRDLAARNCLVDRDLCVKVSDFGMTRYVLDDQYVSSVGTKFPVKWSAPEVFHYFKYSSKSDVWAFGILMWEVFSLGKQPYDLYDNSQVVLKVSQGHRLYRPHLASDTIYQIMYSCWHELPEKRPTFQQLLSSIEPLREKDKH
The note with it: at 0.1 µM.

Test [5] concerns the target T1, Cytoplasmic tyrosine-protein kinase BMX (Homo sapiens). The note with it: at 1 µM.
Test [6] concerns the target Protein-tyrosine kinase 6 (Homo sapiens) (UniProt Q13882). The note with it: at 0.1 µM.
For test [7] the target is unchanged. As to conditions: at 1 µM.
The target of test [8] is Tyrosine-protein kinase BTK (Homo sapiens) (UniProt Q06187). As to conditions: at 0.1 µM.
Test [9] has the same target. The note with it: at 1 µM.
For test [10], the target named is Tyrosine-protein kinase CSK (Homo sapiens) (UniProt P41240). The note with it: at 0.1 µM.
The target is the same in test [11]. The note with it: at 1 µM.
For test [12], the target named is T2, Discoidin domain-containing receptor 2 (Homo sapiens) (UniProt Q16832).
T2 sequence (whole entry): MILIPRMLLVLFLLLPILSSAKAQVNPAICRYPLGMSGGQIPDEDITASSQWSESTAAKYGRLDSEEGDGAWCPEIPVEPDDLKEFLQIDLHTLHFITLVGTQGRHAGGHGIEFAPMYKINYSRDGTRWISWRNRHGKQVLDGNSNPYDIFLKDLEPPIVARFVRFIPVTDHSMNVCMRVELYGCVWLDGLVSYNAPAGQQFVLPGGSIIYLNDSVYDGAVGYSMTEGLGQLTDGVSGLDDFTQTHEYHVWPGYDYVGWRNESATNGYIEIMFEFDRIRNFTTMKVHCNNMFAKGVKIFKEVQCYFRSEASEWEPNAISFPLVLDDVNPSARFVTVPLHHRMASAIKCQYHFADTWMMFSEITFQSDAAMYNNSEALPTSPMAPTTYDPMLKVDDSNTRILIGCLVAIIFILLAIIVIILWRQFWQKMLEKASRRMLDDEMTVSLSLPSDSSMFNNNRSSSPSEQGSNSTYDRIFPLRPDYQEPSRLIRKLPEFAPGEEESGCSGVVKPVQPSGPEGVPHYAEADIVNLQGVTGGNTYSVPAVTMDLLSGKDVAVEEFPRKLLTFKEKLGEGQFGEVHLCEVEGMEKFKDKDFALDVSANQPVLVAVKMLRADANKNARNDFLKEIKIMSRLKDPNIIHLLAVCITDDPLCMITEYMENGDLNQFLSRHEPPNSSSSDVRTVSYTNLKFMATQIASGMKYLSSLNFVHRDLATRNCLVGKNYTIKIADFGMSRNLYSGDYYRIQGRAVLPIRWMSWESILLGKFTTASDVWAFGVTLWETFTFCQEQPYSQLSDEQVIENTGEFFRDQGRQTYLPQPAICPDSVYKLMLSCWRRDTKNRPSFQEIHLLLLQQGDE
The note with it: at 0.1 µM.

Test [13] has as its target T2, Discoidin domain-containing receptor 2 (Homo sapiens). The note with it: at 1 µM.
The target in test [14] is Epidermal growth factor receptor (Homo sapiens) (UniProt P00533). The note with it: at 0.1 µM.
Test [15] has the same target. As to conditions: at 1 µM.
The test system of test [16] is Epidermal growth factor receptor (Homo sapiens), P00533 [L858R]. The note with it: at 0.1 µM.
The test system is the same in test [17]. As to conditions: at 1 µM.
Test [18] relates to Epidermal growth factor receptor (Homo sapiens), P00533 [L861Q]. The note with it: at 0.1 µM.
Test [19] has the same test system. As to conditions: at 1 µM.
Test [20] concerns Epidermal growth factor receptor (Homo sapiens), P00533 [T790M]. The note with it: at 0.1 µM.

Tyrosine-protein kinase CSK (Homo sapiens), sequence (P41240 2-450 limits assumed): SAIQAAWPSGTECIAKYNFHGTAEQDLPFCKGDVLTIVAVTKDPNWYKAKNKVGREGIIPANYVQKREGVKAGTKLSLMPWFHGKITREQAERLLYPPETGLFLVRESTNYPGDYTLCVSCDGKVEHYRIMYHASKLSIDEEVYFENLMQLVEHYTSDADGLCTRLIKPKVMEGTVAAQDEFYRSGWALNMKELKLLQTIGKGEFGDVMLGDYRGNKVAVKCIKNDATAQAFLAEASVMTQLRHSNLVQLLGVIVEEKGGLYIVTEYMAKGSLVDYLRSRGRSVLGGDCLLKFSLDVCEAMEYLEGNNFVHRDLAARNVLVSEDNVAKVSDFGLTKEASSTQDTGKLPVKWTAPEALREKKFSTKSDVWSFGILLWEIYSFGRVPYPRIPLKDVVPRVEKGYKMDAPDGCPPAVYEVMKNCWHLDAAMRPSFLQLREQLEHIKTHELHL
Epidermal growth factor receptor (Homo sapiens), P00533 [L858R], sequence (P00533 whole entry L858R): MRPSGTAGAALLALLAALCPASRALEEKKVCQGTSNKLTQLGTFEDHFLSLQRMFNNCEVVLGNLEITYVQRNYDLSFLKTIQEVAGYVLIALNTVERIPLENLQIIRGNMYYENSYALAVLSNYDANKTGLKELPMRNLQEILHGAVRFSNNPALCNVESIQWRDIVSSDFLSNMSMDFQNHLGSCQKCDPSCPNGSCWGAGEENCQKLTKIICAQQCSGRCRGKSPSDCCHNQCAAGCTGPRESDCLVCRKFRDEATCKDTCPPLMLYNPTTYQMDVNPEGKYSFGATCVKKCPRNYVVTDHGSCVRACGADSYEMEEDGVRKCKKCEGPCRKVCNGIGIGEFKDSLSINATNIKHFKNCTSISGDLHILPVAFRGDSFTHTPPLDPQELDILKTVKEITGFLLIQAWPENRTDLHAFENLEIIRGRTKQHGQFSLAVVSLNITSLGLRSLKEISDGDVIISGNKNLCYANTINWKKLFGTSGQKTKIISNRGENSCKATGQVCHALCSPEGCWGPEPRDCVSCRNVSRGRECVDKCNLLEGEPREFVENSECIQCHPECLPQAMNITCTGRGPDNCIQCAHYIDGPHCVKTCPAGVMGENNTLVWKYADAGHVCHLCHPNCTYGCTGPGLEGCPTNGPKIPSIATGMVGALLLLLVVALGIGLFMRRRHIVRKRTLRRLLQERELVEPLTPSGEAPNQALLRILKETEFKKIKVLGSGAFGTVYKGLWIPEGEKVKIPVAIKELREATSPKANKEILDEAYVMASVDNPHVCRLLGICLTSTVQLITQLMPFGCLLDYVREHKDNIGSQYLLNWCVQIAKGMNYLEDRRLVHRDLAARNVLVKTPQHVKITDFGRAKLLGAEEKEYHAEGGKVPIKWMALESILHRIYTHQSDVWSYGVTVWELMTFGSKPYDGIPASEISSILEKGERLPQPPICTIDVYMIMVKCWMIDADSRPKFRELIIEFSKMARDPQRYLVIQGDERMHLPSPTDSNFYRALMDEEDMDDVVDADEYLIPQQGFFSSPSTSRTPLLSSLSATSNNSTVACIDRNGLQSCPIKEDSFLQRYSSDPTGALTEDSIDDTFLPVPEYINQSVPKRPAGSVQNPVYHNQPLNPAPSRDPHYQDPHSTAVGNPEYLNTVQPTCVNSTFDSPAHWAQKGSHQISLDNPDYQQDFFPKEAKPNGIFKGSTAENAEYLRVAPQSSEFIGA
Protein-tyrosine kinase 6 (Homo sapiens), sequence (Q13882 whole entry, looked up): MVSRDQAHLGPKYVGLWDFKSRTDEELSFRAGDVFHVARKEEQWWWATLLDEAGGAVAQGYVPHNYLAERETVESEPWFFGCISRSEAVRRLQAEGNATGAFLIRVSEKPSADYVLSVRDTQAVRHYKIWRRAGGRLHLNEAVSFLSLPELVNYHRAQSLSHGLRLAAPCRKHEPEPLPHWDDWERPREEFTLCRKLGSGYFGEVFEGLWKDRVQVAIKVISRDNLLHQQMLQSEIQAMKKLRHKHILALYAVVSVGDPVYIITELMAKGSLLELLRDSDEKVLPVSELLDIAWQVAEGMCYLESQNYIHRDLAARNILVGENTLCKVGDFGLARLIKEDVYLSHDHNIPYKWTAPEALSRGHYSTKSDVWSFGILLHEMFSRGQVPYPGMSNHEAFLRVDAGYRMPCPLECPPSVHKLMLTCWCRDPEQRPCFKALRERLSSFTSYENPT
Tyrosine-protein kinase receptor UFO (Homo sapiens), sequence (P30530 whole entry): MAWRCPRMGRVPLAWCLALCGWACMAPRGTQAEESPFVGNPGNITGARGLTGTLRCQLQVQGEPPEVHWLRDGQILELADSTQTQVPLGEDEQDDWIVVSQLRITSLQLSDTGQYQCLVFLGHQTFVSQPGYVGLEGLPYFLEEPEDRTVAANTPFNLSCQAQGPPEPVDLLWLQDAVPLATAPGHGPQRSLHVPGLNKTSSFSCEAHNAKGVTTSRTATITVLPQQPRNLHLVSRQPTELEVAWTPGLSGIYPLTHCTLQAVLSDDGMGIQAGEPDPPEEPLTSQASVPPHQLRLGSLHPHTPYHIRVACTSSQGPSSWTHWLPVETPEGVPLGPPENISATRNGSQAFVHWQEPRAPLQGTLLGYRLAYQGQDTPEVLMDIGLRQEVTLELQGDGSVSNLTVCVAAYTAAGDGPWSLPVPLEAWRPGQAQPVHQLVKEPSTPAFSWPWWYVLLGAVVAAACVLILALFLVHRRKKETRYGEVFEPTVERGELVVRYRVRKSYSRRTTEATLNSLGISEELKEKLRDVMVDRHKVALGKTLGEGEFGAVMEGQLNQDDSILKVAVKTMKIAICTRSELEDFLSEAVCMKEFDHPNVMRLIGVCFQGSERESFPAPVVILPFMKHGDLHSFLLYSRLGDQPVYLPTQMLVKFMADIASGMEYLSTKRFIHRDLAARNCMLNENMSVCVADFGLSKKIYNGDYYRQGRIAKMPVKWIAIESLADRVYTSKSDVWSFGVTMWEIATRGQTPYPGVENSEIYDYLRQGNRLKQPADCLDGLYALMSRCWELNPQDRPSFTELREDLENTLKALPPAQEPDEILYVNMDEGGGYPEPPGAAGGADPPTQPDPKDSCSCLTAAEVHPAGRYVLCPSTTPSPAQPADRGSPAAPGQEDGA
Tyrosine-protein kinase BTK (Homo sapiens), sequence (Q06187 whole entry): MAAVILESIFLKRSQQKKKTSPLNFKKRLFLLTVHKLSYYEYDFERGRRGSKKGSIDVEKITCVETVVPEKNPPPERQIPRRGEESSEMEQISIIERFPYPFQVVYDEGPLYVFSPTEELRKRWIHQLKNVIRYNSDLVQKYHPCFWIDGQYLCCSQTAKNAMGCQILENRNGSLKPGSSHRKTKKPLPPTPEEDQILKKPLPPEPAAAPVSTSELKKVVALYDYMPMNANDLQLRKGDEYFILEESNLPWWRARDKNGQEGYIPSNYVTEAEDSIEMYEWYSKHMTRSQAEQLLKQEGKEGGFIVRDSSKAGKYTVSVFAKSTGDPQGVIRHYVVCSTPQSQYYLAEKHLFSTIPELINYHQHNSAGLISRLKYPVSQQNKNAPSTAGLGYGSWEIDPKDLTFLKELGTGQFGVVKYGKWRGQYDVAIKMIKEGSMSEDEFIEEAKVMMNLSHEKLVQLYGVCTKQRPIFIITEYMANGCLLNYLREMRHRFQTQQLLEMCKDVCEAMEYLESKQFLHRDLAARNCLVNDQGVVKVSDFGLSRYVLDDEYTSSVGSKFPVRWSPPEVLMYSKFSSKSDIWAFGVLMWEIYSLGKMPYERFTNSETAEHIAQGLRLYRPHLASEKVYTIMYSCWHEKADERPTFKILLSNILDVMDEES
Epidermal growth factor receptor (Homo sapiens), sequence (P00533 whole entry): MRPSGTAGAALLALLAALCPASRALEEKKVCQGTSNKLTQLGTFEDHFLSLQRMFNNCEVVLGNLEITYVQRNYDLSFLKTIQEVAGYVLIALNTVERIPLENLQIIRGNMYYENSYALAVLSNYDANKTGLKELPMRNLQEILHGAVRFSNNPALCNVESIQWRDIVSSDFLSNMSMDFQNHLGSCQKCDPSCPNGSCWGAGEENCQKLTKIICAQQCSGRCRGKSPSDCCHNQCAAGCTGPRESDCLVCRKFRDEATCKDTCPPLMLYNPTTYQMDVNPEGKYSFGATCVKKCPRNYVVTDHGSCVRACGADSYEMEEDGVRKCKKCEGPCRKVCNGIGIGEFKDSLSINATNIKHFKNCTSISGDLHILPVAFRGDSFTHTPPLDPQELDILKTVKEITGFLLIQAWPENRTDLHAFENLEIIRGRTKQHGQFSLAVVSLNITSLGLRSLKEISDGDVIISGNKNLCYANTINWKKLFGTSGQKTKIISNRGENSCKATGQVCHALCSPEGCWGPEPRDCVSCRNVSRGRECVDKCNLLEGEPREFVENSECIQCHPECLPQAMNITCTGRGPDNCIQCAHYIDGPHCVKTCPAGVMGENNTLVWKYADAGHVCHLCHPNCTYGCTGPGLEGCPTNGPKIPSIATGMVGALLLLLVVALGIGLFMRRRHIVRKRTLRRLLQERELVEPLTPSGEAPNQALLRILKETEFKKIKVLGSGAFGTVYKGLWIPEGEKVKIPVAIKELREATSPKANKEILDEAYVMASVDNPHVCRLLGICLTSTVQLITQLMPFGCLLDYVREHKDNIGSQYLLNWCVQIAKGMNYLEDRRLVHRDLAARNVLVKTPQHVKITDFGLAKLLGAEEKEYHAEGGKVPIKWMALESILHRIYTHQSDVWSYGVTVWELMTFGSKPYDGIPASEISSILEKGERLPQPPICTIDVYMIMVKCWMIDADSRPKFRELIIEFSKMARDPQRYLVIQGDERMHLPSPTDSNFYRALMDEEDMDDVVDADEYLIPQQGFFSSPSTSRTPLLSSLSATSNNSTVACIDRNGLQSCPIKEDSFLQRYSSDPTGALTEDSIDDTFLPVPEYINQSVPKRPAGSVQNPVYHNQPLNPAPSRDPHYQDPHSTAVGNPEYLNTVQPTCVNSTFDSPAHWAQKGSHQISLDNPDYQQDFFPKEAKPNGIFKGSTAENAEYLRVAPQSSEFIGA

In the case of `O=S(=O)(CCOCc1ccc(-c2ccc3ncnc(Nc4ccc(OCc5cccc(F)c5)c(Cl)c4)c3c2)o1)c1ccccc1`, the inhibition in test [1] is 1.46%; in test [2], -1.07%; in [3], 1.68%; in test [4], -0.56%; in test [5], 1.08%; in test [6], 0.18%. The inhibition in test [7] is 1.77%; in test [8], -1.67%; in [9] it was -1.3%; in test [10], 1.76%; in [11], 1.36%; in test [12], 1.97%. The inhibition in test [13] was 3.8%; in [14], 71.9%; in test [15], 84.7%; in [16], 25.1%; in test [17] it was 77.3%; in test [18], 33.8%. Besides, the inhibition was 68.4% in test [19] and -0.58% in test [20].

As to `CN(C)C(=O)O[C@@H]1CN[C@@H](C#Cc2cc3ncnc(Nc4ccc(OCc5cccc(F)c5)c(Cl)c4)c3s2)C1`, the inhibition in test [1] was 2.48%; in test [2], 2.22%; in test [3] it was 3.83%; in test [4], 1.11%; in test [5], 3.41%; in test [6], -0.15%. Also, the inhibition is 2.41% in test [7]; -0.22% in [8]; 1.84% in test [9]; -1.53% in test [10]; -1.42% in test [11]; 1.79% in test [12]. Besides, the inhibition in test [13] came out at 3.36%.

Regarding `Cc1cc(O)cc(C)c1/C=C/c1cncc(C(=O)N(C)C)c1`, the inhibition in test [1] is 3.27%; in test [2], 2.94%; in test [3], 3.78%; in [4], -2.2%; in [5], 5.69%; in [6], 2.85%. Further, the inhibition in [7] was 6.32%; in test [8] it was 1.28%; in [9], 1.08%; in [10], 4.08%; in [11] it was 7.46%; in [12] it was 4%. Besides, the inhibition came to 6.51% in [13]; 3.09% in test [14]; 6.63% in test [15]; 2.7% in test [16]; 3.1% in [17]; 3.53% in test [18]. Also, the values for the inhibition in [19] and in [20] were 2.99% and 1.24%, respectively.

Regarding `NC(=O)c1sc(-n2cnc3ccccc32)cc1OCc1ccccc1Br`, the inhibition in test [1] is -4.14%; in [2], 2.16%; in [3], 3.7%; in test [4], 3.03%; in [5], 4.96%; in test [6], 1.74%. Moreover, the inhibition is 7.25% in [7]; -0.65% in test [8]; -0.19% in test [9]; 1.13% in test [10]; 2.18% in test [11]; 1.76% in test [12]. Besides, the inhibition in [13] is 1.6%; in test [14], 1.88%; in [15], 0.93%; in test [16], -0.06%; in test [17] it was 5%; in [18] it was 1.71%. Besides, the inhibition is 2.89% in test [19] and 1.26% in test [20].

On to `COc1cc(/C=N/Nc2ncnc3c2cnn3C(C)C)ccc1O`, for which the inhibition in test [1] was -0.23%; in [2] it was 4.73%; in test [3], 45%; in test [4], 2.71%; in [5] it was 17.1%; in test [6] it was 1.02%. For the same compound, the inhibition in [7] was 4.8%; in [8], -0.92%; in test [9] it was 0.84%; in test [10], 0.38%; in [11], -1.57%; in test [12] it was -0.03%. Also, the inhibition in test [13] is -1.45%; in test [14], 6.39%; in test [15], 9.9%; in [16], 3.23%; in test [17] it was 12.2%; in test [18] it was 2.56%. Besides, the inhibition in test [19] turned out to be 3.26%; in test [20] it was 0.17%.

`COc1cccc(-n2nc(C)c3c(N/N=C(\C)c4ccncc4)ncnc32)c1`: the inhibition in test [1] was 0.56%; in test [2] it was -0.21%; in test [3], 1.02%; in test [4], 1.51%; in [5], 3.74%; in test [6], -1.24%. The inhibition in test [7] was -0.15%; in test [8] it was 0.11%; in test [9], -0.4%; in [10], -0.83%; in test [11], 0.42%; in [12] it was 0.8%. In addition, the inhibition in test [13] is 0.38%; in [14] it was 1.03%; in test [15], 2.43%; in test [16], -0.3%; in test [17] it was 1.45%; in test [18], -0.04%. The inhibition in test [19] is 0.7%; in [20], -1.78%.

Regarding `NC(=O)c1cccc(Nc2nccc(Nc3cccc(F)c3)n2)c1`, the inhibition in test [1] is -2.93%; in test [2], 0.38%; in test [3] it was 13.8%; in test [4], 4.88%; in [5], 37.9%; in test [6], 4.3%. For the same compound, the inhibition in test [7] was 36.2%; in test [8] it was 0.63%; in test [9] it was 7.3%; in test [10] it was 0.49%; in [11] it was 9.32%; in test [12], -1.54%. For the same compound, the inhibition in test [13] was 6.93%; in [14], 1.6%; in [15], 10.6%; in test [16], 0.01%; in test [17] it was 31.4%; in test [18], 0.09%. In addition, the inhibition in test [19] was 10.1%; in [20], -0.56%.
